Consider 23 compounds from PubChem BioAssay AID504697 (The Scripps Research Institute Molecular Screening Center, 2011).

Unmarked numbers belong to inactive results. Active and inactive are the calls of the source.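 How the source made its calls: active means EC50 at or below 10 µM; inactive means EC50 above 10 µM.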

A short description of this assay: fluorescence interference artefacts, compound only, dose response, artefact control for cardiac thin filament activator project, biochemical, no RTF in test wells (AID 504697).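 Further: emission near 535 nm under roughly 485 nm excitation as for IANBD.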 The settings on record: compound-only fluorescence in RTF assay buffer with Ca2+ (no RTF in test wells), artifact counterscreen.
As for `CN(CC(=O)NCc1ccco1)S(=O)(=O)c1cccc2cccnc12`, the EC50 was over 71.5 µM.

In the case of `CC(C)(C)C(=O)/C=c1\s/c(=C\c2ccc(-c3ccc([N+](=O)[O-])cc3)o2)c(=O)n1CC(=O)NC(N)=O`, the EC50 was 1.72 µM (active).

Take `CC(C)Sc1nc2ccc(Br)cc2[nH]1`: the EC50 was over 71.4 µM.

As for `COC(=O)C(=N/Nc1ccccc1C(=O)OC)/C(C)=N/O`, the EC50 was over 71.5 µM.

As to `CN(N=Nc1ccc([N+](=O)[O-])cc1)c1ccccc1`, the 50% effective concentration (EC50) is 8.06 µM (active).

`Cc1ccc(N2C3=C(C(=O)CC(C)(C)C3)C(c3cn(C)nc3C)C3=C2CC(C)(C)CC3=O)cc1`: the EC50 was 17.1 µM.

With `Cc1cccc(/C=N/n2c(-c3ccncc3)n[nH]c2=S)c1`, the EC50 was over 71.5 µM.

Turning to `Cc1ccc(NC(=O)CN(C)c2ccc(S(=O)(=O)N3CCCC3)cn2)cc1`, the EC50 was over 71.5 µM.

For the compound `COc1ncnc2c1N=C1CC(C)(C)CC(N)=C1S2`, the EC50 is 23.5 µM.

For the compound `N#C/C(=C\c1ccc(-c2ccc(F)cc2)o1)C(=O)Nc1nc(-c2cccs2)cs1`, the EC50 is over 71.5 µM.

`COc1ccc(-c2nn(-c3ccccc3)cc2/C=N/NC(N)=S)cc1OC`: the EC50 was over 71.5 µM.

Turning to `CCn1nc(-c2ccccc2)c2nc3ccccc3nc21`, the EC50 is 10.3 µM.

Take `O=C(Nc1ccccc1)NC1CS(=O)(=O)CC1O` (stereo not drawn): the EC50 was over 71.5 µM.

With `CN1CCC2(CC1)C1CN(C)CC=C1C(C#N)=C(N)C2(C#N)C#N` (stereo not drawn), the EC50 was 23.5 µM.

Take `COc1ccc(CCNC(=O)COC(=O)c2cc(=O)[nH]c3ccccc23)cc1`: the EC50 was over 71.5 µM.

On to `Cn1cnnc1Sc1nc2ccccc2nc1NS(=O)(=O)c1ccccc1`, for which the EC50 is over 71.5 µM.

As to `N#CC1=C(N)Oc2ccc3ccc(O)cc3c2C1c1ccsc1` (stereo not drawn), the EC50 is 65.8 µM.

On to `COc1ccccc1-c1nnc(SCc2nc3ccccc3s2)n1C`, for which the EC50 was over 71.5 µM.

On to `O=C(CSc1nc2ncc(Br)cc2[nH]1)c1cccc([N+](=O)[O-])c1`, for which the EC50 is over 71.5 µM.

For `CCN(CC)c1ccc(/C=c2\sc3nnc(-c4ccccc4Cl)n3c2=O)cc1`, the EC50 is 0.644 µM (active).

On to `CC(=O)Oc1ccc(NC(=O)Cc2ccccc2)c(C(=O)O)c1`, for which the EC50 is over 71.5 µM.

Consider `CCOc1ccc2ccccc2c1CNCCN1CCOCC1`, for which the EC50 is over 71.5 µM.

For `CN(C)CCN(C)Cc1c2ccccc2c(CN(C)CCN(C)C)c2ccccc12`, the EC50 was over 71.5 µM.
